This excerpt belongs to a sample that is enriched for hits.
Pf Dd2 growth = blocks in vitro growth of P. falciparum Dd2 | P. falciparum Dd2 growth, SYBR Green, 72 h | Potency, µM (doses to about 28.9 µM), for the others: top-dose activity, negative = inhibition, most hits filed as inhibitors | hit rate 4.3% among 120,000; active means well fitted inhibition curve with a large enough effect;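 further: plate controls were DMSO vehicle for no effect and reference drug for full effect; nearly all actives have a fitted effect of over 65% in size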
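Readout: SYBR Green fluorescence, 485 nm excitation, 535 nm emission, after ~16 h lysis at 37C. Before that, Dd2-infected red cells (2.5% hematocrit) grew 72 h with compound, 29 uM top final concentration.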
Numbers without * were called inactive; i = inactive; [ ] = dose if it differs, or a comment. Potency means the concentration at half of the fitted maximal effect.

SMILES	Pf Dd2 growth
COc1ccc(-c2cccc(CCOc3cnc4c(ccn4CC(=O)O)c3)c2)c(C)c1	i
CCc1cnc(C)nc1N1CCN(Cc2ccccc2F)C(CCO)C1 (stereo not given)	-27%
O=C(NCCc1ccccc1)[C@@H]1C[C@@H](c2ccc(F)cc2)N([S+](=O)([O-])c2cccnc2)C1	i
CCOc1ccc(C2=CC(c3cc(Br)ccc3F)n3ncnc3N2)cc1Cl (stereo not given)	11µM*
Cn1nccc1C(=O)NC1CCN(c2cc(-c3ccccc3)[nH]n2)CC1	i
COCC1CN(C(C)=O)CC12CCN(C(=O)CC1=CCCCC1)CC2 (stereo not given)	6%
CCCOC(=O)c1c(NC(=O)C(C)Sc2nc(-c3ccccc3)cc(C(F)(F)F)n2)sc(C(=O)N(C)C)c1C (stereo not given)	1.1µM*
COc1cccc(C(=O)N2CCC(N3C(=O)CCC3C(=O)NCc3ccccc3)CC2)c1 (stereo not given)	23%
Cc1oc(-c2cccc(Cl)c2)nc1CN1CCN(S(N)(=O)=O)CC1	-13%
CN1C(=O)COC[C@@H]1[C@H](O)c1ccc(NC(=O)C2CCCCC2)cc1	-13%[44.1 µM]
O=c1c2nc(-c3ccsc3)ccc2ncn1Cc1ccccc1	i
COc1ccc(-c2nn(C)c3sc(C(=O)N4CCN(c5cccc(Cl)c5)CC4)cc23)cc1OC	-16%
CCc1nc(-c2c3n(c(=O)n(CC(=O)NCCCc4ccccc4)c2=O)CCCC3)no1	17%
Cc1occc1C(=O)N1CC(F)(F)C[C@H]1c1nnc(C2CC2)o1	8%
Cc1cc(C)cc(Nc2cc(-c3ccccc3)nc(C)n2)c1	11µM*
CCN(Cc1cccc(OCCO)c1)CC1CCCN(CCc2cccc(OC)c2)C1 (stereo not given)	10µM*
COCCN1C(=O)c2[nH]nc(-c3c(C)cc(C)cc3O)c2C1c1cccc(O)c1 (stereo not given)	-8%
CCc1ccc(CN(Cc2ccco2)c2cnc(S(C)(=O)=O)nc2C(=O)Nc2cccc(C)c2)cc1	11µM*
CN(Cc1cc(-c2ccncc2)no1)C(=O)CCc1cc2n(n1)CCCNC2	2%
O=C(NC1CC1)c1ccccc1OCC1CCCN(Cc2cn[nH]c2-c2ccc(F)cc2)C1 (stereo not given)	-8%
CC(C)(C)OC(=O)N1CCC(c2c(C(=O)Nc3ccc4c(c3)OCCO4)cnn2-c2ccc(F)cc2)CC1	7.9µM*
Cc1nc(CN2C[C@H](C(=O)N3CCN(CCO)CC3)C[C@@H]2c2ccc(F)cc2)cs1	-8%[44.1 µM]
COC1CCOC2(CCN(S(=O)(=O)c3ccccc3)CC2)C1 (stereo not given)	24%
COc1ccc(CC(=O)Nc2nc3c(s2)CC(C(C)(C)C)CC3)cc1 (stereo not given)	-28%
C=CCn1cc2c3c(cccc31)[C@H](CC(C)C)N[C@H](C(=O)NCc1ccccc1OC)C2	-9%[44.1 µM]
SMILES	Pf Dd2 growth
CCOc1ccccc1NC(=O)Cn1c(=O)n(Cc2ccccc2)c(=O)c2c3c(sc21)CN(C(C)=O)CC3	-21%
O=C(CCC1CCCN(S(=O)(=O)c2ccccc2F)C1)NCCCN1CCOCC1 (stereo not given)	-8%
CCC(CC)C(=O)NC[C@H]1O[C@@H](CC(=O)NC(C)C)[C@H](O)[C@@H]1O	31%[44.1 µM]
O=C(c1cnccn1)N1CCC(Oc2ccccc2-c2nc(-c3ccccc3)no2)C1 (stereo not given)	-16%
CCC(=O)NCC1c2cc(OC)c(OC)cc2CCN1C(=O)Nc1ccccc1 (stereo not given)	-5%
CCCNC(=O)C(NC(=O)c1ccccc1)C1CCN(C(=O)c2ccccc2F)CC1 (stereo not given)	-3%
CC1=C(C(=O)Nc2ccc(C)cc2C)C(c2cc(Br)ccc2F)n2ncc(C(=O)Nc3ccc(C)cc3)c2N1 (stereo not given)	0.89µM*
CC(C)NC(=O)c1ccc(N2CC3CC(C2)[C@H]2CCCC(=O)N2C3)nc1 (stereo not given in full)	3%
O=[S+]([O-])(Nc1ccccc1)c1ccc2c(c1)OCCN(Cc1ccncc1F)C2	5µM*
c1cncc(-c2cc(-c3cccc4cc[nH]c34)cn3cncc23)c1	10µM*
COc1ccc(-c2nc3c(C)cccc3cc2CN2CCC(O)CC2)cc1OC	-7%
O=C(CC1CCCCC1)N1CCC(n2cc(-c3nc(-c4ccccc4)no3)nn2)CC1	i
CC(C)C(=O)N1CCCN(S(C)(=O)=O)c2ccccc21	11%
O=C(Nc1ccc2ncnc(N3CCCCC3)c2c1)c1ccc(F)c(F)c1	-7%
O=C(Nc1cccc(-n2cccn2)c1)C1CCCN1C(=O)c1ccoc1 (stereo not given)	-11%
COCCn1c(=O)[nH]c2cccnc21	-7%[44.1 µM]
Cc1ccsc1C(=O)Nc1ccc2c(N3CCCCC3)ncnc2c1	11µM*
CC(=O)N1CCN(C(=O)C[C@@H]2c3nc(NC(=O)C4CCCCC4)sc3C[C@@H]3[C@](C)(CO)[C@H](O)CC[C@]32C)CC1	-3%
CC(=O)NC1(C)CCN(Cc2ccccc2-c2cccc(C(C)=O)c2)C1 (stereo not given)	i
Cc1ccc(C(=O)N2CCC(n3cc(-c4nc(C(C)C)no4)nn3)CC2)cc1	134%
CCOC(=O)C1CCCN(C(=O)Cn2ncc3c4ccccc4n(C)c3c2=O)C1 (stereo not given)	-23%
N#Cc1ccc(C(=O)N2CCC3(CC2)NC(=O)N(Cc2ccccc2Cl)C3=O)cc1	2.5µM*
COc1ccc(F)cc1-c1ccc(CN)cc1	-16%[44.1 µM]
Cc1cccc(CN2CCn3c(nnc3[C@@H]3C[C@@H](O)CN3C)C2)c1	-11%
Cc1cc(-c2nc3ncccc3o2)ccc1NC(=O)COc1ccccc1C	2%
SMILES	Pf Dd2 growth
COCCc1noc(C2Cc3ccccc3N2C(=O)Nc2cc(C)cc(C)c2)n1 (stereo not given)	i[5.79 µM]
CCC(NCc1cn(CCC(N)=O)c2ccccc12)c1cccs1 (stereo not given)	-24%
O=C1CSC2(C(=O)N(Cc3cccc(F)c3)c3ccccc32)N1c1cccc(C(F)(F)F)c1 (stereo not given)	-9%
Cc1ccccc1NS(=O)(=O)c1ccc2c(c1)NC(=O)CCS2	-8%
COc1cccc(NCc2nc3c(n2Cc2ccccc2)C(=O)N(CC2CC2)CCN3)c1	-26%[44.1 µM]
CCOc1ccc(C(=O)N2CC(C(=O)NCCc3ccncc3)C3(CCOCC3)C2)cc1 (stereo not given)	-2%
Cc1ccc(NC(=O)[C@@H]2CNC[C@H](C(=O)N3CCN(CCO)CC3)C2)cc1	-3%
CCOC(=O)c1ccc2nc(C)cc(Nc3cccc(C(=O)O)c3)c2c1	1%
CCCCC(=O)N(CCC)CC1CCOC1 (stereo not given)	14%[5.79 µM]
CCc1ccc(C(=O)N2CCN(C(=O)c3nnn4c3COC(c3ccc(Cl)cc3)C4)CC2)cc1 (stereo not given)	i
COCCC1(CO)CCCN(Cc2ccc(C#N)cc2)C1 (stereo not given)	-15%
Cc1ccc(CNC(=O)N2CCCN(C)c3ccccc32)cc1	-1%
Cc1cccc(Nc2nnc(-c3ccc(C)c(S(=O)(=O)NCC4CCCO4)c3)c3ccccc23)c1 (stereo not given)	4.5µM*
Cc1cccc(S(=O)(=O)N(C)CC2CCOC2)c1 (stereo not given)	24%[5.79 µM]
Cc1ccc(S(=O)(=O)NC[C@H]2OC[C@@H](NCc3ccncc3)[C@@H]2O)cc1	-8%[44.1 µM]
CN(C)c1ccc(-c2nnc([C@H]3CCN(C(=O)CCC(=O)O)C3)o2)cc1	-29%[44.1 µM]
C#CCN(CC=C)Cc1cnc(S(=O)(=O)CC)n1CCCc1ccccc1	i
Cc1ccc2nc(N(Cc3cccnc3)C(=O)C3CCCCC3)sc2c1	2.5µM*
COc1ccc(C)cc1NC(=O)c1ccc2c(Cl)c3c(nc2c1)CCC3	30%
OC[C@@H]1CN(C2CCSCC2)C[C@H]1c1nc(-c2cccnc2)no1	-29%
Cc1cc(C)c(S(=O)(=O)NCCn2c(C)cnc2C2CC2)cc1C	11µM*
Cn1cccc1C(=O)N[C@H]1C[C@@H](C(=O)O)N(C(=O)CCCC(=O)N2C[C@@H](NC(=O)c3cccs3)C[C@H]2C(=O)O)C1	-12%
Cc1ccccc1CN1CC[C@@H]2CN(S(C)(=O)=O)[C@@H]2C1	-3%

From PubChem
